IL-1B inflam inh: blocks inflammasome-driven IL-1 beta release | hit rate 4.7% among 360,000 | THP-1 LPS/ATP IL-1B secretion, AlphaLISA, 16 h; active compounds read low | activity change, % at 57.5 µM | AID 743279; in the data active means activity change below about -50%; inconclusive means mostly about -30% to -49%
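THP-1 cells pretreated 1 hr with compounds (up to 57.5 uM final), then stimulated with LPS (250 ng/mL final) plus ATP (1.25 mM final); secreted IL-1B measured by AlphaLISA after 16 hr, decreased signal indicating inhibition.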
DT40 TDP1 CPT: growth inhibition of DT40 Tdp1-/-;hTDP1 cells with camptothecin (screen for TDP1 inhibitors); AID 686979; chicken DT40 Tdp1-/-;hTDP1 cells + 20 nM CPT, ATP luminescence, 48 h; Potency, µM (doses to about 46.2 µM), for inactives: top-dose activity change, negative = growth inhibition, hits mostly inhibitors; hit rate 12% among 420,000; further: potency means the concentration at half of the fitted maximal effect; nearly all actives have a fitted effect of over 55% in size
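Cell growth measured by CellTiter-Glo luminescence after a minimum 48 h, 37 C compound exposure with 20 nM CPT in Tdp1-knockout DT40 cells stably expressing hTDP1, seeded 400/well; qHTS titration format.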
ELG1 repair inh: blocks ELG1-dependent DNA repair in HEK293T cells; AID 504467; hit rate 2.3% among 330,000; HEK293T ELG1-luciferase reporter, luminescence, 16 h; DNA damage induced by 5-fluorouridine; Potency, µM (highest dose often 46.1 µM), without a hit: at the top dose activity change, negative = inhibition, actives largely listed as inhibitors; further: potency means the concentration at half of the fitted maximal effect; nearly all actives have a fitted effect of over 55% in size
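HEK293T cells expressing luciferase-tagged ELG1 (2,000/well) received 5-Fluorouridine plus compound or DMSO for 16 hr at 37 °C. Luciferase was read by ONE-Glo luminescence after 30 min at room temperature.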
DT40 TDP1 no CPT: qHTS for Inhibitors of human tyrosyl-DNA phosphodiesterase 1 (TDP1): qHTS in cells in absence of CPT; DT40 Tdp1-/- hTDP1 cells, no CPT, ATP luminescence, 48 h; Potency, µM (series often up to 46.2 µM), for inactives: at the top dose activity change, negative = growth inhibition, hits mostly inhibitors; hit rate 15% among 420,000; AID 686978, 2013; further: potency means the concentration at half of the fitted maximal effect; nearly all actives have a fitted effect of over 55% in size
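Readout: luminescence from CellTiter-Glo after 30 min in the dark at RT. Cells: DT40 Tdp1-/- with stable hTDP1, 400/well. Exposure: compounds alone, ≥48 hr, 37 °C.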
Giardia killer: Giardia lamblia killing; activity change, % at 7.66 µM, hits read low; hit rate 0.15% among 340,000; Giardia lamblia trophozoite viability; in the data active means activity change below about -80%; inconclusive means between about -30% and that limit;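 further: parasites exposed to compound for two days anaerobically before the ATP read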
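Giardia trophozoites, 100 cells per well, were exposed to compounds for 48 hrs at 37 deg C under anaerobic conditions; viability was then read as ATP content by bioluminescence after 15-30 min at room temperature.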
TDP1 inh: inhibitors of human tyrosyl-DNA phosphodiesterase TDP1; Q9NUW8; recombinant TDP1, AlphaScreen DNA substrate cleavage; Potency, µM (doses to about 130 µM), for the others: top-dose activity change, negative = inhibition, usual class: inhibitors; hit rate 0.28% among 350,000; further: potency means the concentration at half of the fitted maximal effect; nearly all actives have a fitted effect of over 40% in size
Target sequence (Q9NUW8 whole entry, looked up): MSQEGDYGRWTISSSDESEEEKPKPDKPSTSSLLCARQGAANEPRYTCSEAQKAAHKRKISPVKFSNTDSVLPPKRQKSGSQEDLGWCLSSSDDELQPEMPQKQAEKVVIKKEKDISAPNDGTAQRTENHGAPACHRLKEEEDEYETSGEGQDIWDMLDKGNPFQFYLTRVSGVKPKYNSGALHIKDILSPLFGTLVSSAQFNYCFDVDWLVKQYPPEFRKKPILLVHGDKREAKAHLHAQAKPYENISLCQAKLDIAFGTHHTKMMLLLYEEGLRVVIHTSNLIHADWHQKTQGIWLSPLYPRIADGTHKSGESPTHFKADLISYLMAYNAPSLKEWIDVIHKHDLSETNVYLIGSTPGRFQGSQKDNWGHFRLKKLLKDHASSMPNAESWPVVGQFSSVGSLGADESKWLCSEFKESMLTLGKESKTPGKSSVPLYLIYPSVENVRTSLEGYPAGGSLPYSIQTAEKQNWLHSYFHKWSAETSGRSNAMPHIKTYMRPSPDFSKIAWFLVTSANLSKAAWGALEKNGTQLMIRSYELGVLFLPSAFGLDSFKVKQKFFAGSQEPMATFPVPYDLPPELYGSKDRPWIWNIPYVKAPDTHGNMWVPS
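Enzyme-compound mixtures sat 15 min at room temperature, followed by a 5 min reaction with 15 nM final substrate and 10 min with AlphaScreen beads. Recombinant human Tdp1 was used at 1 nM final.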
The depositor's hits bear a star; ? = inconclusive; / = no result given; [ ] = dose if it differs, or a comment. Only some compounds are listed: those with a hit (about 19% of all), similar ones and a draw of the others. Unless noted, the call rests on the fitted dose curve; in most records, active means well fitted curve in the direction sought with a large enough effect; inconclusive means small, poorly fitted or top-dose-only effect, or another doubt; inactive means no such curve, though single readings can be large; an effect the other way counts as inactive or inconclusive. On the % scale 0 is the no-effect control and ±100 the full control effect.

SMILES	IL-1B inflam inh	DT40 TDP1 CPT	ELG1 repair inh	DT40 TDP1 no CPT	Giardia killer	TDP1 inh
Cc1ccc(CNS(=O)(=O)c2c(C(=O)N3CCCCCC3)c(C)n(C)c2C)cc1	-23.3	-9.6%	-3.0%	-0.5%	-1.0	7.2%
CCOc1cc2[nH]c(=O)n(Cc3ccc(C(=O)N4CCN(c5ccccc5)CC4)cc3)c(=O)c2cc1OCC	/	11.6µM*	/	5.8µM*	/	2.5%
COc1cccc(OC)c1OCCNC[C@@H]1COc2ccccc2O1	/	26.6µM*	/	26.6µM*	/	4.8%
CCOC(=O)N(C)c1c(CC)nc2c(OCc3ccc(OC(F)F)cc3)cccn12	-4.9	?	/	14.6µM*	/	/
O=C(c1ccccc1F)N1c2nc(-c3ccco3)nn2C2(CCCCC2)[C@@H]2CCCC[C@@H]21	/	?	/	18.4µM*	/	2.6%
CCCc1nc2ccccc2c(=O)n1/N=C/c1ccc(O)cc1	-23.5	?	11.6µM*	?	-8.8	6.3%
COc1ccccc1N1CCN(C(=O)CN2C(=O)COc3ccc(S(=O)(=O)N4CCCC4)cc32)CC1	/	/	/	/	/	3.8%
COc1ccc(-c2nn(-c3ccccc3)cc2/C=C/C(=O)OCC(=O)Nc2ccccc2C#N)cc1	3.5	7.31µM*	5.8%	23.1µM*	-1.0	-2.7%
Cc1cc(S(=O)(=O)Nc2nc(CN3CCOCC3)nc3sc4c(c23)CCC4)cc(C)c1C	8.9	-10.0%	16.6%	-7.0%	-1.7	-11.7%
CC(C)[C@@H]1C(=O)N(S(C)(=O)=O)[C@H]2CCN(C(=O)/C=C\CN3CCCCC3)[C@@H]12	/	33.5µM*	/	?	/	9.5%
CCNc1ncc2ncc(=O)n(Cc3ccc(F)cc3)c2n1	/	18.4µM*	/	?	/	/
c1ccc(CSc2nnc(NC3CCCCC3)s2)cc1	-51.6*	?	/	20.6µM*	/	/
Cc1nn(-c2ccccc2)c2sc(C(=O)Nc3ccc(Cl)cc3Cl)cc12	/	?	/	?	/	4.8%[12.3 µM]
O=C(Nc1ccc(Cl)cn1)c1ccc2nccnc2c1	78.6	?	?	?	6.0	0.0%
CC(C)[C@H]1COCCS(=O)(=O)N1Cc1ccc(Cl)cc1	-4.4	?	-3.4%	?	19.0	/
CN1OC[C@@H]2CN(C(=O)Cc3ccccc3)[C@H](c3ccccc3Br)C[C@@H]21	15.4	-6.0%	/	-27.2%	/	/
Cn1c(=O)c2c(nc(CN3CCN(c4ccccc4)CC3)n2Cc2ccccc2Cl)n(C)c1=O	24.4	?	?	14.6µM*	2.6	3.9%
O=C(CSc1nc2ccc(Cl)cc2[nH]1)NC1CCCc2ccccc21 (stereo unspecified)	?	?	?	20.6µM*	-1.8	2.7%
CCCn1c(-c2cccc(F)c2)nc2c1c(=O)[nH]c(=O)n2Cc1ccccc1	13.7	-10.7%	-1.2%	-19.0%	-12.8	4.8%[0.0935 µM]
COC(=O)c1cc(F)c(S(=O)(=O)N2CCN(S(=O)(=O)c3ccc4c(c3)OCCO4)CC2)cc1F	/	/	/	/	/	0.3%
COc1ccccc1C(=O)NCCNC(=O)c1ccc(C)nc1	-0.7	-6.2%	-3.6%	0.3%	-10.4	9.2%
O=C(Nc1ccccc1)c1ccccc1NS(=O)(=O)c1ccc(Cl)s1	-0.3	?	-15.9%	?	4.7	0.0%
CC(=O)c1ccc(N2CCC(c3cc(-c4ccc(Cl)cc4)n[nH]3)CC2)c([N+](=O)[O-])c1	24.9	7.31µM*	?	4.61µM*	8.8	8.6%
Cc1ccc(-c2nnc(Nc3ccc(Br)cc3)c3ccccc23)cc1S(=O)(=O)N1CCN(C)CC1	/	11.6µM*	/	18.4µM*	/	9.3%
COc1ccccc1CN1CN(S(=O)(=O)c2ccccc2)c2nc3ccccc3nc21	6.9	14.6µM*	17.7%	?	8.1	/

Screens as filed in PubChem.
